From PubChem BioAssay AID1159580 (chemical genetic matrix, 2015)
“And” between values parts separate entries of the source, which are not always exact repeats. Equal values may be shown once. In all, about 5,500 compounds went through this assay and about 2,000 (36%) were called active. Another 18% or so got no clear call; they are omitted. Cut-off read from the data, not from the text of the source: active = normalized growth mostly below about 0.91 (no sharp cut-off); inconclusive = no clear call, values can overlap the other calls; inactive = mostly above about 0.92. Some of the results follow.

Test: chemical genetic growth profiling, strain panel (AID 1159580);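 note: tested at 20 µM; growth read once vehicle control cultures reached saturation at 30 °C; 1 = growth at the plate median or of vehicle wells; lower values mean less growth of the strain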
Details: S. cerevisiae deletion strains, growth OD

Measured: normalized growth

CO[C@H]1C[C@H](O[C@H]2[C@H](C)[C@@H](OC3O[C@H](C)C[C@H](N(C)C)[C@H]3OC(C)=O)[C@@H](C)C[C@]3(CO3)C(=O)[C@H](C)[C@@H](OC(C)=O)[C@@H](C)[C@@H](C)OC(=O)[C@@H]2C)O[C@@H](C)[C@@H]1OC(C)=O (some centres undefined)
inactive: locus YAL021C, strain ccr4, stronger effect = lower value 0.998 | locus YAL026C, strain drs2, stronger effect = lower value 1.01 | locus YAL030W, strain snc1, stronger effect = lower value 0.989 | locus YBL061C, strain skt5, stronger effect = lower value 1 | locus YBR009C, strain hhf1, stronger effect = lower value 0.997 | locus YBR021W, strain FUR4, stronger effect = lower value 0.996 | locus YBR023C, strain chs3, stronger effect = lower value 0.996 | locus YBR171W, strain sec66, stronger effect = lower value 1.01 | locus YBR229C, strain ROT2, stronger effect = lower value 1.01 | locus YBR231C, strain swc5, stronger effect = lower value 0.996 | locus YBR279W, strain paf1, stronger effect = lower value 1 | locus YCL011C, strain gbp2, stronger effect = lower value 1.01 | locus YCL016C, strain dcc1, stronger effect = lower value 1 | locus YCL029C, strain bik1, stronger effect = lower value 0.997 | locus YCL061C, strain MRC1, stronger effect = lower value 0.992 | locus YCL069W, strain vba3, stronger effect = lower value 0.994 | locus YCR088W, strain abp1, stronger effect = lower value 0.994 | locus YDL005C, strain med2, stronger effect = lower value 0.985 | locus YDL035C, strain GPR1, stronger effect = lower value 1.01 | locus YDL040C, strain nat1, stronger effect = lower value 0.998 | locus YDL074C, strain BRE1, stronger effect = lower value 1 | locus YDL101C, strain DUN1, stronger effect = lower value 1.01 | locus YDL134C, strain PPH21, stronger effect = lower value 1 | locus YDL185W, strain tfp1, stronger effect = lower value 0.981 | locus YDL192W, strain arf1, stronger effect = lower value 0.989 | locus YDR001C, strain nth1, stronger effect = lower value 0.992 | locus YDR069C, strain doa4, stronger effect = lower value 0.998 | locus YDR101C, strain arx1, stronger effect = lower value 1.01 | locus YDR137W, strain rgp1, stronger effect = lower value 1 | locus YDR159W, strain sac3, stronger effect = lower value 0.997 | locus YDR162C, strain NBP2, stronger effect = lower value 1 | locus YDR195W, strain ref2 1 | locus YDR297W, strain sur2, stronger effect = lower value 0.991 | locus YDR318W, strain mcm21, stronger effect = lower value 0.993 | locus YDR334W, strain swr1, stronger effect = lower value 1 | locus YDR335W, strain msn5, stronger effect = lower value 0.998 | locus YDR388W, stronger effect = lower value 0.979 | locus YDR392W, strain spt3, stronger effect = lower value 0.996 | locus YDR502C, strain sam2, stronger effect = lower value 0.977 | locus YEL003W, strain gim4, stronger effect = lower value 1 | locus YEL037C, strain rad23, stronger effect = lower value 0.998 | locus YEL061C, strain CIN8 (second series), stronger effect = lower value 1 | locus YEL061C, strain CIN8, stronger effect = lower value 1.01 | locus YER015W, strain faa2, stronger effect = lower value 0.998 | locus YER016W, strain bim1, stronger effect = lower value 0.997 | locus YER110C, stronger effect = lower value 0.988 | locus YER111C, strain swi4, stronger effect = lower value 1.01 | locus YER155C, strain BEM2 (second series), stronger effect = lower value 0.994 | locus YER155C, strain BEM2, stronger effect = lower value 1.01 | locus YER167W, strain BCK2, stronger effect = lower value 1 | locus YFR010W, strain ubp6, stronger effect = lower value 1.01 | locus YGL078C, strain dbp3, stronger effect = lower value 0.984 | locus YGL086W, strain mad1, stronger effect = lower value 1 | locus YGL167C, strain pmr1, stronger effect = lower value 0.996 | locus YGL173C, strain kem1, stronger effect = lower value 1.01 | locus YGL227W, strain vid30, stronger effect = lower value 1.02 | locus YGL240W, strain doc1, stronger effect = lower value 1.01 | locus YGL248W, strain PDE1, stronger effect = lower value 1.01 | locus YGL253W, strain hxk2, stronger effect = lower value 0.991 | locus YGR078C, strain PAC10, stronger effect = lower value 1.01 | locus YGR135W, strain pre9, stronger effect = lower value 0.986 | locus YGR252W, strain gcn5, stronger effect = lower value 0.933 | locus YHR013C, strain ard1, stronger effect = lower value 0.986 | locus YHR027C, strain rpn1, stronger effect = lower value 0.995 | locus YHR030C, strain SLT2, stronger effect = lower value 1.01 and 0.973 | locus YHR079C, strain IRE1 (second series), stronger effect = lower value 0.992 | locus YHR079C, strain IRE1, stronger effect = lower value 0.987 | locus YHR094C, strain hxt1, stronger effect = lower value 0.988 | locus YHR129C, strain ARP1, stronger effect = lower value 1.01 | locus YHR142W, strain chs7, stronger effect = lower value 1.01 | locus YHR200W, strain rpn10, stronger effect = lower value 0.992 | locus YIL066C, strain RNR3, stronger effect = lower value 1.01 | locus YIL073C, strain SPO22, stronger effect = lower value 1 | locus YIL125W, strain kgd1, stronger effect = lower value 0.988 | locus YIR030C, strain dcg1, stronger effect = lower value 1 | locus YJL092W, strain hpr5, stronger effect = lower value 1 | locus YJL095W, strain BCK1 (second series), stronger effect = lower value 0.99 | locus YJL095W, strain BCK1, stronger effect = lower value 1.01 and 0.973 | locus YJL115W, strain asf1, stronger effect = lower value 1.02 | locus YJL129C, strain trk1, stronger effect = lower value 0.979 | locus YJL134W, strain LCB3, stronger effect = lower value 1 | locus YJL154C, strain vps35, stronger effect = lower value 0.987 | locus YJL164C, strain tpk1, stronger effect = lower value 1 | locus YJL166W, strain qcr8, stronger effect = lower value 1 | locus YJL168C, strain set2, stronger effect = lower value 0.994 | locus YJL187C, strain SWE1 (second series), stronger effect = lower value 1.01 | locus YJL187C, strain SWE1, stronger effect = lower value 1 | locus YJR043C, strain POL32, stronger effect = lower value 0.986 | locus YJR066W, strain TOR1, stronger effect = lower value 0.955
